Bioassay records (PubChem)
Many of the other results were omitted from the sample, so hits are more common in it than they were.
CHX counter – affects cycloheximide protein synthesis inhibition readout, counter-screen. cell reporter, cycloheximide protein synthesis inhibition counterscreen. AID 2314. 12% of 300,000 active. max response, %; in the data active = max response mostly above about 13%, no sharp cut-off; inactive = mostly below about 14%; also: read at 38.3 µM for the half of the compounds with a filed dose; 0% is about no effect
SARS PLpro yeast – inhibitors of SARS-CoV papain-like protease in yeast | S. cerevisiae expressing SARS-CoV PLpro, growth rescue | Potency, µM (titrated, usually from 32.9 µM), inactives show at the top dose activity, positive = growth rescue, hits mostly activators | 0.19% of 330,000 active | AID 485353; also: potency is read from the fitted curve at half-maximal effect; 0% is about no effect; nearly all actives have a fitted effect of over 55% in size
TbPYK inhibitor – inhibitors of Trypanosoma brucei pyruvate kinase. TbPYK enzyme, Kinase-Glo Plus ATP luminescence, 45 min. Potency, µM (doses to about 76.8 µM), for inactives: at the top dose activity, negative = inhibition, most hits filed as inhibitors. 0.12% of 410,000 active. AID 624173; active = well fitted curve in the direction sought with a large enough effect; inconclusive = small, poorly fitted or top-dose-only effect, or another doubt; inactive = no such curve, though single readings can be large; an effect the other way counts as inactive or inconclusive; also: potency is read from the fitted curve at half-maximal effect; % is scaled to controls: 0 for no effect and ±100 for the full control effect; nearly all actives have a fitted effect of over 50% in size
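Readout: single end-point luminescence (Kinase-Glo Plus, 10 min). Reaction conditions were TbPYK/substrate plus 130 uM ADP, 45 min at RT, pH 7.2 TEA buffer. No-enzyme wells served as controls, and data were normalized before concentration-response fitting.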
Shiga inhibitor – blocks Shiga toxin action in Vero cells | 9.2% of 290,000 active | inhibition, % at 38.7 µM | Vero cells, Shiga toxin protein synthesis inhibition reporter | AID 2315; in the data active = inhibition mostly above about 28%, no sharp cut-off; inactive = mostly below about 43%; also: 0% is about no effect
LmPK inhibitor – blocks Leishmania mexicana pyruvate kinase activity. AID 1721. Potency, µM (highest dose often 57.5 µM), inactives show at the highest dose activity change, negative = inhibition, most hits filed as inhibitors. purified LmPK, Kinase-Glo ATP luminescence, 1 h. Q27686. 0.37% of 290,000 active; active = well fitted curve in the direction sought with a large enough effect; inconclusive = small, poorly fitted or top-dose-only effect, or another doubt; inactive = no such curve, though single readings can be large; an effect the other way counts as inactive or inconclusive; also: potency is read from the fitted curve at half-maximal effect; % is scaled to controls: 0 for no effect and ±100 for the full control effect
Target sequence (Q27686 whole entry, looked up): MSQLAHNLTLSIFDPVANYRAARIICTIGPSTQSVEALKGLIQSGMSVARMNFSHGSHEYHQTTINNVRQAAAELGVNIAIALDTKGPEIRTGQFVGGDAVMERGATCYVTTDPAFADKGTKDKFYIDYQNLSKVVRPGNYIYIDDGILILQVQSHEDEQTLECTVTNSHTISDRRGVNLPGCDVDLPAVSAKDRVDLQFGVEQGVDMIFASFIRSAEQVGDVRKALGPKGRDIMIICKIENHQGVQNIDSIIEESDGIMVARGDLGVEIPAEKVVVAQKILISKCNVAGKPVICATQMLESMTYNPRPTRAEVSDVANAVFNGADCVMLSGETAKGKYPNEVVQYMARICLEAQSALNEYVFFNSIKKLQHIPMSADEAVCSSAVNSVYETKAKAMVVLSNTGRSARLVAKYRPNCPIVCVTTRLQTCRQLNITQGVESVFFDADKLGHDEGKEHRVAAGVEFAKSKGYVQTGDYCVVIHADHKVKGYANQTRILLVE
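ATP generated from ADP (0.1 mM) and PEP (0.5 mM) by 0.1 nM LmPK over 1 h at room temperature (pH 7.2 imidazole buffer) was detected by coupled luciferase luminescence. Values were normalized to uninhibited and no-enzyme wells.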
NS1 inh – blocks influenza NS1 protein function. Potency, µM (highest dose often 46.1 µM), for the others: top-dose activity, positive = more growth. 0.4% of 270,000 active; also: potency is read from the fitted curve at half-maximal effect; actives are rising curves; nearly all actives have a fitted effect of over 50% in size
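Growth recovery, yeast-based: influenza A NS1 expressed in S. cerevisiae causes slow growth, and suppressors are detected by OD600. The parent strain without NS1 is used as positive control.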
Numbers without * were called inactive; ? = inconclusive; / = no result given; + = active, no number; [ ] = remark or other dose. Unless noted, calls follow the shape of the full dose curve.

SMILES	CHX counter	SARS PLpro yeast	TbPYK inhibitor	Shiga inhibitor	LmPK inhibitor	NS1 inh
C/C(=N\Nc1ccc(Cl)c(C(=O)O)c1)c1ccc2c(c1)OCO2	88*	1%	-6%	+	0%	/
CCOC(=O)[C@@H](NC(=O)/C=C/[C@H]1O[C@@H](n2cc(C)c(=O)[nH]c2=O)C[C@@H]1O)C(C)C	/	/	-2%	/	/	/
CSC(=NNC(=O)c1ccc(O)cc1)SC	20	7%	-14%	42*	?	-6%
CCC(Sc1nc2ccccc2c2nc(CCc3c(C)n[nH]c3C)nn12)C(=O)Nc1ccc(OC)cc1 (centres undefined)	/	/	-5%	/	/	/
COc1cccc2c1cc1c(=O)n(CC(=O)N3CCN(c4ccccc4F)CC3)nc(C)n12	/	/	5%	/	/	/
Cc1cc(C)c2c(=O)n3c(nc2c1)C(Cc1ccccc1)NC(=O)c1cc2ccccc2cc1-3 (centres undefined)	/	/	9%	/	/	/
COc1cc(N2C(=O)C=CC2=O)ccc1N1C(=O)C=CC1=O	/	/	4.5µM*	/	/	/
COc1ccc(N(C(=O)c2ccco2)C(C(=O)NC2CCCC2)c2cc(OC)c(OC)c(OC)c2)cc1 (centres undefined)	1	-1%	-2%	-6	-2%	9%
Brc1cccc(OCCSc2ncccn2)c1	33*	0%	-20%	44*	-1%	-14%
COc1cccc(NC(=O)N2CCN(c3nc(-c4cccc(OC)c4)cs3)CC2)c1	10	-1%	-22%	2	2%	0%
CC(C)CC(NC(=O)C1CCC(C)CC1)C(=O)Nc1ccccn1 (centres undefined)	27*	-5%	0%	131*	-14%	-4%
COc1ccc(NC(=O)c2cc(Br)c(Br)s2)cn1	24*	-26%	2%	91*	4%	/
Cc1cn2c(=O)c(S(=O)(=O)NCc3ccccc3Cl)c(C)nc2s1	/	/	1%	/	/	/
Brc1ccccc1OCCCOc1cccc2cccnc12	33*	-11%	2%	/	3%	-105%
Cc1ccc(C(=O)Nc2ccc(Br)c(C(F)(F)F)c2)cc1	82*	-24%	-3%	108*	-5%	-77%
Cc1ccc(OCC(=O)N2CCc3ccccc3C2)c(C)c1	11*	-9%	-5%	33	-2%	-59%
COc1ccc(OC)c(/C=N/NC(=O)c2[nH]nc3c2CCc2ccccc2-3)c1	5	-12%	3%	-11	1%	-4%
Cc1nc(-n2nc(C)c(Cc3ccccc3Cl)c2C)sc1C(=O)Nc1ccccc1F	/	/	-1%	/	/	/
COc1cccc(N=Nc2c(O)[nH]c(=S)[nH]c2=O)c1	31*	0%	-22%	47*	-26%	1%
O=C(NCc1cccs1)C(=O)c1c[nH]c2ccccc12	33*	-6%	2%	90	-1%[11.5 µM]	/
Cc1ccc(C(=O)Nc2nccs2)s1	59*	-1%	0%	92*	-1%	-5%
O=C(N/N=C/c1ccc(Br)s1)c1cccs1	48*	-2%	0%	80*	0%	-5%
Cc1ccc(NS(=O)(=O)c2cc(C(=O)NCCCN(C)C)ccc2Cl)cc1Cl	/	1%	-2%	/	/	/
Nc1ccccc1S(=O)(=O)Nc1cccc2cccnc12	11	/	/	-7	/	/
Cc1ccc(S(=O)(=O)Cc2ccc(C(=O)NCCc3ccc(Cl)cc3)o2)cc1	/	/	0%	/	/	/
SMILES	CHX counter	SARS PLpro yeast	TbPYK inhibitor	Shiga inhibitor	LmPK inhibitor	NS1 inh
COc1ccc2nc(NC(=O)CSc3nnc(N)s3)sc2c1	4	2%	1%	13	1%	11%
CCCCCCSc1ccc([C@H]2N[C@@](C)(C(=O)OC)[C@H]3C(=O)N(C)C(=O)[C@@H]23)cc1	/	-3%	-4%	/	/	/
CCCCSc1ncnc2[nH]ncc12	23*	0%	-6%	25	-6%	-7%
Cc1ccc(-c2nc(N)n(S(C)(=O)=O)n2)cc1	30*	0%	-3%	40	-6%	8%
O=C(N/N=C/c1ccc(Sc2ccccn2)o1)c1cccc([N+](=O)[O-])c1	-1	18%	-5%	8	1%	-3%
Cc1ccc(-c2cc(C(=O)NCCN3CCOCC3)no2)cc1	15*	-2%	-5%	25*	-1%	-4%
Nc1c(C(=O)OCC2CCCO2)c2nc3ccccc3nc2n1-c1ccc2c(c1)OCCO2 (centres undefined)	35*	-1%	-7%	60*	1%	-10%
Oc1oc(-c2ccccc2)nc1C=NCc1ccncc1	-2	5%	-4%	2	0%	9%
COc1ccc(-c2cc(C(=O)Nc3c(C(=O)c4ccc(C)c(F)c4)oc4ccccc34)no2)cc1	/	/	0%	/	/	/
CN(C)S(=O)(=O)c1ccc(SCC(=O)Nc2ccc3c(c2)OCCO3)nc1	/	-1%	-2%	/	/	/
